Screens as filed in PubChem.
hcDAF-12 act: activators of H. contortus DAF-12 nuclear receptor | HEK293 hcDAF-12 lit1-tk-luc reporter, luminescence; 0% DMSO, 100% Δ7-dafachronic acid | activation, % at 6.8 µM | hit rate 1.4% among 370,000 | AID 652067;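 active = activation above the mean of all tested compounds plus 3 SD, cut at about 5.5% in these data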;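 note: 100% = response to 3 µM Δ7-dafachronic acid high control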
ssDAF12 agonist: activates DAF-12 receptor from parasite S. stercoralis; HEK293 ssDAF-12/GRIP1 lit1-tk-luc reporter, luminescence; % of 3 µM dafachronic acid response; hit rate 1% among 370,000; activation, % at 6.8 µM;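 active = activation above the mean over all tested compounds plus 3 SD, cut at about 0.9% in these data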;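 note: 0% = DMSO-only wells and 100% = 3 µM delta7-dafachronic acid wells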
DAX1 inh-1: inhibits human nuclear receptor DAX1; P51843; HEK293 Gal4-DAX1 luciferase reporter, luminescence; inhibition, % at 6.75 µM; hit rate 0.99% among 340,000;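 active = inhibition above the mean over all tested compounds plus 3 SD, cut at about 4.2% in these data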;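 note: 0% = DAX1-transfected cells with DMSO and 100% = empty-vector control cells with DMSO; inhibition shows as a rise in luminescence from relieved DAX1 repression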
SMARCA2 act: SMARCA2 function activation, primary screen | hit rate 1% among 370,000 | MG213 cells, MMTV-luciferase reporter, dexamethasone, overnight | activation, % at 9.1 µM | AID 652017; in the data active = activation above about 7.8%;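 note: 0% = vehicle wells and 100% = reference activator wells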
DAX1 inh-2: DAX1 (NR0B1) inhibition, primary screen; HEK293T StAR-luciferase reporter, SF-1/DAX-1 repression relief; inhibition, % at 6.8 µM; hit rate 1.1% among 370,000; AID 652010;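 active = inhibition above the mean over all tested compounds plus 3 SD, cut at about 3.6% in these data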;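 note: 0% = DAX-1 cells with DMSO and 100% = cells lacking DAX-1 with DMSO; higher inhibition means more luminescence from relief of DAX-1 repression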
hgDAF12 agonist: hgDAF-12 agonism, primary luciferase screen; HEK293 GAL4-hgDAF12 UAS-luciferase reporter, agonist luminescence; normalized to butyrate control; activation, % at 6.8 µM; hit rate 1.8% among 370,000; AID 687014;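 active = activation above a cutoff set at the mean of all screened compounds plus 3 SD, cut at about 10% in these data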;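 note: 0% = DMSO wells and 100% = sodium butyrate wells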
hgDAF12 ag: hgDAF-12 agonism, confirmation assay. activation, % at 6.8 µM. HEK293 GAL4-hgDAF12 luciferase reporter, agonist mode; percent of butyrate response. AID 743050. hit rate 80% among 3,300. shares compounds with hgDAF12 agonist;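 active = mean activation over triplicate wells above the hit cutoff derived from the earlier primary screen, cut at about 11% in these data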;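 note: 0% = DMSO low control and 100% = 2 mM sodium butyrate high control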
LXRb DAF12 ctr: LXR-beta agonism as DAF-12 counter-screen; shares compounds with hgDAF12 agonist; HEK293 Gal4-LXR luciferase reporter, 24 h; activation, % at 6.8 µM; 3,300 tested, under 10 active; AID 743051;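 active = mean activation of the triplicate above a set limit carried over from the primary screen, none filed active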
Target sequence (P55055 whole entry, looked up, the tested form may be a part): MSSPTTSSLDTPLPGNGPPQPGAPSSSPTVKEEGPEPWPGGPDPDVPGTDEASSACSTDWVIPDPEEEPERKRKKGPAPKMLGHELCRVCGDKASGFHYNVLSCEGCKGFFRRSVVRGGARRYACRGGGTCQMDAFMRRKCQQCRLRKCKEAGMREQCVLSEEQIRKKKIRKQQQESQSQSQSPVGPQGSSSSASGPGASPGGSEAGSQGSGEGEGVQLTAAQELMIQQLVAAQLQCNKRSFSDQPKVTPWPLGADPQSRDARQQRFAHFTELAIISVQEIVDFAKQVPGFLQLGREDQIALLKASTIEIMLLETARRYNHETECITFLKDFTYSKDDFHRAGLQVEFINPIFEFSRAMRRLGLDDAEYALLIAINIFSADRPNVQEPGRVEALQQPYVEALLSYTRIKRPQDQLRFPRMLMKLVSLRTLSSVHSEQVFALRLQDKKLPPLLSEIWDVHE
Numbers without * were called inactive. Most compounds without a hit are left out; they make up all but 4.8% or so of the library.

Results for O=C(NC(c1ccc(F)cc1)c1ccc2ccccc2n1)C1CCN(Cc2ccc3ccccc3n2)CC1 (stereo not given) ?
hcDAF-12 act: 1.0; ssDAF12 agonist: -0.7; SMARCA2 act: 7.3; DAX1 inh-2: -0.8; hgDAF12 agonist: 1.3

What do the screens show for `O=C(Nc1ccn(Cc2ccccc2)n1)c1ccc2c(c1)OCO2`?
hcDAF-12 act: 0.5; ssDAF12 agonist: -1.6; DAX1 inh-1: 2.5; SMARCA2 act: 1.4; DAX1 inh-2: 0.8; hgDAF12 agonist: 15.7*; hgDAF12 ag: 9.1; LXRb DAF12 ctr: 0.4

Results for O=C(N/N=C/c1ccc(Cl)cc1)c1ccc2c(c1)OCO2 ?
hcDAF-12 act: -0.1; ssDAF12 agonist: -0.9; DAX1 inh-1: -0.4; SMARCA2 act: 1.8; DAX1 inh-2: 0.2; hgDAF12 agonist: 14.1*; hgDAF12 ag: 16.9*; LXRb DAF12 ctr: 0.5

How did CC(C)C(=O)Nc1ccc(-c2nnc(-c3ccccc3)o2)cc1 do in these assays?
hcDAF-12 act: 5.4; ssDAF12 agonist: 0.5; DAX1 inh-1: 3.8; SMARCA2 act: 7.2; DAX1 inh-2: 2.4; hgDAF12 agonist: 14.0*; hgDAF12 ag: 16.7*; LXRb DAF12 ctr: 0.8

What do the screens show for `Cc1ccc(N(C)S(=O)(=O)c2cccc(C(=O)OCC(=O)N3CCCC(C)C3)c2)cc1` (stereo not given)?
hcDAF-12 act: 0.5; ssDAF12 agonist: -1.0; DAX1 inh-1: 0.6; SMARCA2 act: -1.8; DAX1 inh-2: -0.3; hgDAF12 agonist: -1.0

How did CC1(C(=O)NS(=O)(=O)C2CC2)CCCN(C(=O)c2ccccc2OC(F)(F)F)C1 (stereo not given) do in these assays?
hcDAF-12 act: -1.9; ssDAF12 agonist: -1.4; SMARCA2 act: -0.4; DAX1 inh-2: 0.4; hgDAF12 agonist: -1.4

Results for Cc1ccc(NS(=O)(=O)c2ccc(C(=O)N3CC(C)CC(C)C3)cc2)cc1 (stereo not given) ?
hcDAF-12 act: -0.7; ssDAF12 agonist: -1.1; DAX1 inh-1: -1.0; SMARCA2 act: -3.0; DAX1 inh-2: -0.3; hgDAF12 agonist: 0.5

Results for CCN(CC)c1ccc(C(=O)NN)cc1 ?
hcDAF-12 act: -1.3; ssDAF12 agonist: -1.2; DAX1 inh-1: -0.1; SMARCA2 act: 1.7; DAX1 inh-2: -1.6; hgDAF12 agonist: 2.3

What do the screens show for `CCOc1ccc(-c2ccc(SCC(=O)Nc3nnc(C)s3)nn2)cc1`?
hcDAF-12 act: 1.5; ssDAF12 agonist: -0.3; DAX1 inh-1: 1.2; SMARCA2 act: 2.4; DAX1 inh-2: 4.3*; hgDAF12 agonist: 13.3*; hgDAF12 ag: 16.6*; LXRb DAF12 ctr: 0.7

Results for O=C(Nc1cccc(Cl)c1)O[C@@H]1CC[C@@]23CCCN2C(=O)CCC[C@H]3C1 ?
hcDAF-12 act: -1.8; ssDAF12 agonist: -1.1; hgDAF12 agonist: -5.2

How did O=C(COC(=O)Cc1ccccc1F)NCc1ccccc1Cl do in these assays?
hcDAF-12 act: -0.8; ssDAF12 agonist: -0.9; DAX1 inh-1: 1.2; SMARCA2 act: -4.6; DAX1 inh-2: 0.3; hgDAF12 agonist: -2.9

What do the screens show for `CC(C)CC(=O)Nc1ccc2nn(-c3ccccc3)nc2c1`?
hcDAF-12 act: 3.8; ssDAF12 agonist: -0.3; DAX1 inh-1: 3.2; SMARCA2 act: 0.5; DAX1 inh-2: 3.4; hgDAF12 agonist: 14.1*; hgDAF12 ag: 16.4*; LXRb DAF12 ctr: 0.8

What do the screens show for `CCOC(=O)C(Cc1c[nH]c2ccccc12)NC(=O)c1ccccc1Br` (stereo not given)?
hcDAF-12 act: 3.4; ssDAF12 agonist: -0.7; DAX1 inh-1: 0.9; SMARCA2 act: 0.7; DAX1 inh-2: 0.4; hgDAF12 agonist: 13.6*; hgDAF12 ag: 5.2; LXRb DAF12 ctr: 0.1

What do the screens show for `CC(Oc1ccccc1Cl)C(=O)Nc1ccccc1C(=O)N1CCOCC1` (stereo not given)?
hcDAF-12 act: 0.4; ssDAF12 agonist: -0.7; DAX1 inh-1: -0.1; SMARCA2 act: -1.6; DAX1 inh-2: -0.2; hgDAF12 agonist: 2.4

Results for Cc1nc(C(F)(F)F)ccc1C(=O)N1CCC1(C)C(=O)NS(=O)(=O)c1cccc(F)c1 (stereo not given) ?
hcDAF-12 act: -0.2; ssDAF12 agonist: -0.1; SMARCA2 act: 3.5; DAX1 inh-2: 0.2; hgDAF12 agonist: 0.8
